The supplement of paper PMC8728848
Shown is part of a subset that was picked to be rich in the strongest signals.

Tests used:
Assay in all cases: glycan array binding signal (z-score within array); higher = stronger binding
Conditions in all cases: glycan notation: IUPAC condensed, linker removed
[1] = target: Fuc(a1-2)Gal(b1-3)GlcNAc(b1-3)GalNAc
Outline: (§1)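 The binding signal is a Z-score computed within each array. Data were drawn from 3228 arrays in the Consortium for Functional Glycomics database, restricted to those with a known protein sequence. Scores were averaged over arrays of the same protein sequence at different concentrations or buffers, and over linkers, and negative values can be taken as non-binding.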

[2] = target: Fuc(a1-2)Gal(b1-3)[Fuc(a1-4)]GlcNAc
Outline: as §1

[3] = target: Fuc(a1-2)Gal(b1-4)GlcNAc(b1-6)GalNAc
Outline: as §1

[4] = target: Fuc(a1-2)Gal(b1-4)[Fuc(a1-3)]GlcNAc(b1-3)Gal(b1-4)[Fuc(a1-3)]GlcNAc(b1-3)Gal(b1-4)[Fuc(a1-3)]GlcNAc
Outline: as §1

[5] = target: Fuc(a1-2)[Gal(a1-3)]Gal(b1-3)GlcNAc
Outline: as §1

[6] = target: Fuc(a1-2)[Gal(a1-3)]Gal(b1-4)GlcNAc
Outline: as §1

[7] = target: Fuc(a1-2)[Gal(a1-3)]Gal(b1-4)[Fuc(a1-3)]GlcNAc
Outline: as §1

[8] = target: Fuc(a1-2)[GalNAc(a1-3)]Gal(b1-4)GlcNAc(b1-2)Man
Outline: as §1

[9] = target: Fuc(a1-2)[GalNAc(b1-3)]Gal
Outline: as §1

[10] = target: Fuc(a1-3)[Gal(b1-4)]GlcNAc(b1-3)GalNAc
Outline: as §1

Gal(a1-3)Gal(b1-3)GlcNAc = target: Gal(a1-3)Gal(b1-3)GlcNAc
Outline: as §1

[11] = target: Gal(a1-3)Gal(b1-4)[Fuc(a1-3)]GlcNAc
Outline: as §1

Gal(b1-3)Gal = target: Gal(b1-3)Gal
Outline: as §1

Gal(b1-3)GlcNAc = target: Gal(b1-3)GlcNAc
Outline: as §1

[12] = target: Gal(b1-3)GlcNAc(b1-3)Gal(b1-4)GlcNAc(b1-2)[Gal(b1-3)GlcNAc(b1-3)Gal(b1-4)GlcNAc(b1-6)]Man(a1-6)[Gal(b1-3)GlcNAc(b1-3)Gal(b1-4)GlcNAc(b1-2)Man(a1-3)]Man(b1-4)GlcNAc(b1-4)[Fuc(a1-6)]GlcNAc
Outline: as §1

[13] = target: Gal(b1-3)GlcNAc(b1-3)Gal(b1-4)GlcNAc(b1-6)[Gal(b1-3)GlcNAc(b1-3)]Gal(b1-4)Glc
Outline: as §1

Gal(b1-4)Gal = target: Gal(b1-4)Gal
Outline: as §1

[14] = target: Gal(b1-4)GlcNAc(b1-2)Man(a1-3)[Gal(b1-4)GlcNAc(b1-2)Man(a1-6)]Man(b1-4)GlcNAc(b1-4)[Fuc(a1-6)]GlcNAc
Outline: as §1

[15] = target: Gal(b1-4)GlcNAc(b1-2)Man(a1-3)[Gal(b1-4)GlcNAc(b1-2)Man(a1-6)][GlcNAc(b1-4)]Man(b1-4)GlcNAc(b1-4)[Fuc(a1-6)]GlcNAc
Outline: as §1

[16] = target: Gal(b1-4)GlcNAc(b1-2)[Gal(b1-4)GlcNAc(b1-4)]Man(a1-3)[GlcNAc(b1-4)][Gal(b1-4)GlcNAc(b1-2)Man(a1-6)]Man(b1-4)GlcNAc(b1-4)GlcNAc
Outline: as §1

[17] = target: Gal(b1-4)GlcNAc(b1-2)[Gal(b1-4)GlcNAc(b1-6)]Man(a1-6)[GlcNAc(b1-4)][Gal(b1-4)GlcNAc(b1-2)[Gal(b1-4)GlcNAc(b1-4)]Man(a1-3)]Man(b1-4)GlcNAc(b1-4)[Fuc(a1-6)]GlcNAc
Outline: as §1

[18] = target: Gal(b1-4)GlcNAc(b1-3)Gal(b1-4)GlcNAc(b1-2)Man(a1-3)[Gal(b1-4)GlcNAc(b1-3)Gal(b1-4)GlcNAc(b1-2)Man(a1-6)]Man(b1-4)GlcNAc(b1-4)[Fuc(a1-6)]GlcNAc
Outline: as §1

[19] = target: Gal(b1-4)GlcNAc(b1-3)Gal(b1-4)GlcNAc(b1-3)Gal(b1-4)GlcNAc(b1-3)Gal(b1-4)GlcNAc(b1-2)Man(a1-3)[Gal(b1-4)GlcNAc(b1-3)Gal(b1-4)GlcNAc(b1-3)Gal(b1-4)GlcNAc(b1-3)Gal(b1-4)GlcNAc(b1-2)Man(a1-6)]Man(b1-4)GlcNAc(b1-4)GlcNAc
Outline: as §1

[20] = target: Gal(b1-4)GlcNAc(b1-3)Gal(b1-4)GlcNAc(b1-3)Gal(b1-4)GlcNAc(b1-3)Gal(b1-4)GlcNAc(b1-2)Man(a1-3)[Gal(b1-4)GlcNAc(b1-3)Gal(b1-4)GlcNAc(b1-3)Gal(b1-4)GlcNAc(b1-3)Gal(b1-4)GlcNAc(b1-2)Man(a1-6)]Man(b1-4)GlcNAc(b1-4)[Fuc(a1-6)]GlcNAc
Outline: as §1

[21] = target: Gal(b1-4)GlcNAc(b1-3)Gal(b1-4)GlcNAc(b1-3)Gal(b1-4)GlcNAc(b1-3)Gal(b1-4)GlcNAc(b1-3)Gal(b1-4)GlcNAc(b1-2)Man(a1-3)[Gal(b1-4)GlcNAc(b1-3)Gal(b1-4)GlcNAc(b1-3)Gal(b1-4)GlcNAc(b1-3)Gal(b1-4)GlcNAc(b1-3)Gal(b1-4)GlcNAc(b1-2)Man(a1-6)]Man(b1-4)GlcNAc(b1-4)[Fuc(a1-6)]GlcNAc
Outline: as §1

[22] = target: Gal(b1-4)GlcNAc(b1-3)Gal(b1-4)GlcNAc(b1-3)Gal(b1-4)GlcNAc(b1-3)Gal(b1-4)GlcNAc(b1-3)Gal(b1-4)GlcNAc(b1-2)[Gal(b1-4)GlcNAc(b1-3)Gal(b1-4)GlcNAc(b1-3)Gal(b1-4)GlcNAc(b1-3)Gal(b1-4)GlcNAc(b1-3)Gal(b1-4)GlcNAc(b1-6)]Man(a1-6)[Gal(b1-4)GlcNAc(b1-3)Gal(b1-4)GlcNAc(b1-3)Gal(b1-4)GlcNAc(b1-3)Gal(b1-4)GlcNAc(b1-3)Gal(b1-4)GlcNAc(b1-2)Man(a1-3)]Man(b1-4)GlcNAc(b1-4)[Fuc(a1-6)]GlcNAc
Outline: as §1

[23] = target: Gal(b1-4)GlcNAc(b1-3)GalNAc
Outline: as §1

Gal3S6S(b1-4)GlcNAc6S = target: Gal3S6S(b1-4)GlcNAc6S
Outline: as §1

Gal6P(b1-4)GlcNAc = target: Gal6P(b1-4)GlcNAc
Outline: as §1

GalNAc(b1-3)GlcNAc = target: GalNAc(b1-3)GlcNAc
Outline: as §1

B1: AFL5 (Aspergillus fumigatus), Q4WB00 (protein)
chain: MDNFMEMTKKLGHQPELLRLRALDATYDDALEGKLVVAPLDMSEPGKKILDSGTADGTWLRNVRSKQSVPHDYYGSDVEGELFPKDPDGITYFAHSFKDPWPQQYLGFFDLVHIRGSLAGSAPEGPAPVIQNLTTLLKPGGWVQLMEMNAFSPPPNGPAMTDFAKMASEMFTGIGVGDFANNNKSMLEDAGLKNVQEKRVIVNLGKKAKPELHDQSIHGVTGPIVPLTSVARTVKSSFTGEQLDALPARVKEELETEGGQVEMIIAFGQKA
- glycan array binding signal (z-score) [1]: -0.31
- glycan array binding signal (z-score) [2]: -0.036
- glycan array binding signal (z-score) [3]: -0.782
- glycan array binding signal (z-score) [4]: -0.555
- glycan array binding signal (z-score) [5]: -0.252
- glycan array binding signal (z-score) [6]: -0.456
- glycan array binding signal (z-score) [7]: -0.109
- glycan array binding signal (z-score) [8]: -0.322
- glycan array binding signal (z-score) [9]: -0.258
- glycan array binding signal (z-score) [10]: -0.016
- glycan array binding signal (z-score) (Gal(a1-3)Gal(b1-3)GlcNAc): -0.285
- glycan array binding signal (z-score) [11]: 21.5
- glycan array binding signal (z-score) (Gal(b1-3)Gal): -0.063
- glycan array binding signal (z-score) (Gal(b1-3)GlcNAc): -0.272
- glycan array binding signal (z-score) [12]: 1.17
- glycan array binding signal (z-score) [13]: -0.412
- glycan array binding signal (z-score) (Gal(b1-4)Gal): -0.502
- glycan array binding signal (z-score) [14]: 0.004
- glycan array binding signal (z-score) [15]: -0.411
- glycan array binding signal (z-score) [16]: -0.134
- glycan array binding signal (z-score) [17]: 3.2
- glycan array binding signal (z-score) [18]: 1.35
- glycan array binding signal (z-score) [19]: 0.075
- glycan array binding signal (z-score) [20]: 1.69
- glycan array binding signal (z-score) [21]: 1.46
- glycan array binding signal (z-score) [22]: 1.6
- glycan array binding signal (z-score) [23]: -0.561
- glycan array binding signal (z-score) (Gal3S6S(b1-4)GlcNAc6S): 0.29
- glycan array binding signal (z-score) (Gal6P(b1-4)GlcNAc): -0.398
- glycan array binding signal (z-score) (GalNAc(b1-3)GlcNAc): -0.465
